{"source": "PubChem BioAssay AID720629", "about": "(Broad Institute, 2013)", "test": "caspase-3/7 apoptosis induction in SNB-75, late-stage follow-up, mechanism study for HRAS target identification, cell-based, caspase 3/7 luminescence, several timepoints, dry powder (AID 720629)", "details": "max activity: measured here: caspase 3/7, timepoint 1, at 0.0003 µM, stronger effect = higher value unless noted", "note": "Inconclusive results are not listed. Activity calls are given as the source filed them. The rule behind the calls is not given here.", "data": [{"smiles": "C#CCCCC(=O)NCCOCCOCCOc1ccc(N(C(=O)CCl)C(C(=O)NCCc2ccccc2)c2cccs2)cc1Cl", "note": "(centres undefined)", "values": [{"measurement": "max activity", "value": -28.3, "unit": "%"}, {"measurement": "outcome", "value": "inactive"}]}, {"smiles": "CCC(=O)N(c1ccc(OC)c(Cl)c1)C(C(=O)NCCc1ccccc1)c1cccs1", "note": "(centres undefined)", "values": [{"measurement": "max activity", "value": "-24.1% [measured here: caspase 3/7, timepoint 1, at 0.0001 µM, stronger effect = higher value]"}, {"measurement": "outcome", "value": "inactive"}]}]}
